The list is not random: actives were taken first. Their share in the collection is about 3.1%.
pPAFAH inh = inhibitors of human plasma PAF acetylhydrolase (pPAFAH); Q13093; 330,000 compounds, 1.5% hits; inhibition, % at 3.39 µM; recombinant pPAFAH, FP-rhodamine probe fluorescence polarization; AID 463082;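 active means inhibition above the mean inhibition across the screen plus 3 SD, cut at about 25% in these data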;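 further: inhibitors block binding of the rhodamine activity-based probe so polarization drops; 0% = enzyme with DMSO and 100% = wells lacking pPAFAH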
PAFAH1B2 FP inh = blocks human PAF acetylhydrolase 1b catalytic subunit 2; P68402; 340,000 compounds, 1.2% hits; inhibition, % at 3.39 µM; AID 492953; recombinant PAFAH1B2, FP-rhodamine activity probe, fluorescence polarization;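 active means inhibition above the mean of all tested compounds plus 3 SD, cut at about 24% in these data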;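 further: 0% = enzyme with DMSO and 100% = wells lacking PAFAH1B2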
Rin1-Abl PPI inh = human Rin1-Abl interaction inhibition; AID 588664; TR-FRET Rin1/Abl binding, biochemical; 360,000 compounds, 0.4% hits; inhibition, % at 7.35 µM; in the data active means inhibition above about 5%, passing the limit was not always enough
E coli Lon inh = inhibitors of E. coli Lon protease. P0A9M0. purified E. coli Lon protease, fluorescence polarization. inhibition, % at 7.94 µM. AID 602123. 360,000 compounds, 0.42% hits; in the data active means inhibition above about 13%, passing the limit was not always enough;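 further: 0% = enzyme with probe and DMSO and 100% = no enzyme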
PAFAH2 inh = inhibitors of human PAFAH2; recombinant PAFAH2, FP-rhodamine activity probe, fluorescence polarization; Q99487; 340,000 compounds, 0.99% hits; AID 492956; inhibition, % at 3.39 µM;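 active means inhibition above the mean over all tested compounds plus 3 SD, cut at about 30% in these data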;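 further: inhibitors block probe labeling of enzyme so polarization drops; 0% = enzyme with DMSO and 100% = wells lacking PAFAH2 protein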
PAFAH1B3 inh = PAFAH1B3 (human) inhibition; inhibition, % at 3.39 µM; Q15102; AID 492972; recombinant PAFAH1B3, FP-rhodamine probe, fluorescence polarization; 340,000 compounds, 0.28% hits;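 active means inhibition above the screen-wide average of all tested compounds plus 3 SD, cut at about 25% in these data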;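 further: 0% = enzyme with DMSO only and 100% = wells lacking PAFAH1B3 protein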
E coli Lon conf = confirmation of E. coli Lon protease inhibitors. 1,400 compounds, 31% hits. AID 602230. shares compounds with E coli Lon inh. purified E. coli Lon, fluorescence polarization. inhibition, % at 7.94 µM; in the data active means inhibition above about 16%;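 further: 0% = enzyme with probe and DMSO and 100% = no enzyme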
An asterisk follows results filed as active.

How did O=C(NNC(=O)c1ccc2ccccc2c1O)Nc1ccc(F)cc1 do in these assays?
pPAFAH inh: 17.6; PAFAH1B2 FP inh: 5.1; Rin1-Abl PPI inh: -0.9; E coli Lon inh: -13.2; PAFAH2 inh: -5.6; PAFAH1B3 inh: 18.6

How did O=C1c2cccc3c(O)ccc(c23)C(=O)N1Cc1ccccc1 do in these assays?
pPAFAH inh: 31.2*; PAFAH1B2 FP inh: 26.3*; Rin1-Abl PPI inh: -0.7; E coli Lon inh: active; PAFAH2 inh: 49.5*; PAFAH1B3 inh: 35.4*; E coli Lon conf: active

Results for Cc1ccc(Nc2c(-c3ccccn3)nc3cc(C)ccn23)cc1 ?
pPAFAH inh: 9.6; PAFAH1B2 FP inh: 0.7; Rin1-Abl PPI inh: -6.0; E coli Lon inh: -18.9; PAFAH2 inh: 5.0; PAFAH1B3 inh: 4.0

What do the screens show for `COC(=O)c1cc(OC)nc(OC)c1`?
pPAFAH inh: 1.8; PAFAH1B2 FP inh: 4.5; Rin1-Abl PPI inh: -1.9; E coli Lon inh: 8.6; PAFAH2 inh: 1.7; PAFAH1B3 inh: 0.5

How did O=C(COC(=O)CCc1nc2ccccc2s1)Nc1ncc(Cl)cc1Cl do in these assays?
pPAFAH inh: 16.6; PAFAH1B2 FP inh: 7.7; Rin1-Abl PPI inh: -1.2; E coli Lon inh: 4.5; PAFAH2 inh: 10.3; PAFAH1B3 inh: 7.0

How did CCN1C(=O)c2cccc3c(N)ccc(c23)C1=O do in these assays?
pPAFAH inh: 15.0; PAFAH1B2 FP inh: 15.0; Rin1-Abl PPI inh: -107.9; E coli Lon inh: active; PAFAH2 inh: 20.5; PAFAH1B3 inh: 20.4; E coli Lon conf: active

Results for O=C(NC1CCCCCC1)C1CCCN(S(=O)(=O)c2cnc[nH]2)C1 (configuration not stated) ?
pPAFAH inh: -0.2; PAFAH1B2 FP inh: 6.3; Rin1-Abl PPI inh: -1.4; E coli Lon inh: -1.5; PAFAH2 inh: 1.4; PAFAH1B3 inh: 6.5

What do the screens show for `C/C(=C\c1ccccc1)C(=O)Nc1ccc(S(=O)(=O)Nc2ncccn2)cc1`?
pPAFAH inh: -3.2; PAFAH1B2 FP inh: -2.5; Rin1-Abl PPI inh: 2.0; E coli Lon inh: 22.3*; PAFAH2 inh: 0.9; PAFAH1B3 inh: 2.0; E coli Lon conf: -17.9

How did O=C(COc1cccnc1[N+](=O)[O-])Nc1ncc(Cl)cc1Cl do in these assays?
pPAFAH inh: 24.2; PAFAH1B2 FP inh: 7.1; Rin1-Abl PPI inh: 0.2; E coli Lon inh: 18.2*; PAFAH2 inh: 14.3; PAFAH1B3 inh: 3.0; E coli Lon conf: -4.0

Results for O=C(Nc1ccc(N2CCCCCC2)cc1)c1ccccc1Cl ?
pPAFAH inh: 3.5; PAFAH1B2 FP inh: 4.5; Rin1-Abl PPI inh: -2.0; E coli Lon inh: 18.8*; PAFAH2 inh: 4.2; PAFAH1B3 inh: 8.7; E coli Lon conf: 0.1

What do the screens show for `CN1CCc2c(sc3c2C(=O)NC(c2ccccn2)N3)C1` (configuration not stated)?
pPAFAH inh: 6.5; PAFAH1B2 FP inh: 4.0; Rin1-Abl PPI inh: 0.1; E coli Lon inh: 24.3*; PAFAH2 inh: 2.3; PAFAH1B3 inh: 8.0; E coli Lon conf: -8.4

How did CC1CCCC(NC(=O)COC(=O)CCC(=O)c2ccc(F)cc2)C1C (configuration not stated) do in these assays?
pPAFAH inh: 17.7; PAFAH1B2 FP inh: 7.5; Rin1-Abl PPI inh: 0.0; E coli Lon inh: 1.8; PAFAH2 inh: 15.0; PAFAH1B3 inh: 5.6

How did COc1ccc(O)c(C(=O)c2cnn(-c3ccccn3)c2)c1 do in these assays?
pPAFAH inh: -1.3; PAFAH1B2 FP inh: 1.1; Rin1-Abl PPI inh: 5.1; E coli Lon inh: 84.2*; PAFAH2 inh: -2.7; PAFAH1B3 inh: 2.2; E coli Lon conf: -12.5

What do the screens show for `Cc1ccc(C(=O)OC2CCS(=O)(=O)c3sccc32)cc1` (configuration not stated)?
pPAFAH inh: 1.5; PAFAH1B2 FP inh: -1.6; Rin1-Abl PPI inh: -1.2; E coli Lon inh: -7.1; PAFAH2 inh: -7.4; PAFAH1B3 inh: -1.3

How did CC(C)OP(=O)(CCP(=O)(OC(C)C)OC(C)C)OC(C)C do in these assays?
pPAFAH inh: 12.5; PAFAH1B2 FP inh: 5.8; Rin1-Abl PPI inh: -1.1; E coli Lon inh: 16.9*; PAFAH2 inh: 3.4; PAFAH1B3 inh: 4.9; E coli Lon conf: -80.7

What do the screens show for `Cc1ccc(NC2=C(Cl)C(=O)OC2OC(=O)c2ccccc2)c(C)c1` (configuration not stated)?
pPAFAH inh: 6.5; PAFAH1B2 FP inh: 4.0; Rin1-Abl PPI inh: 2.3; E coli Lon inh: -4.2; PAFAH2 inh: 4.3; PAFAH1B3 inh: 2.2
